# Source: PubChem BioAssay (several laboratories)
# A selection: hits, their analogues and other compounds. The true share with any hit is near 3.3%.
# Anthrax LF prot – Bacillus anthracis LF protease inhibitors, primary screen, biochemical, multiplex microsphere, MLPCN library; Lethal factor (Bacillus anthracis), P15917; multiplex microsphere protease cleavage assay; inhibition, % at 10 µM; actives 0.12% (n = 360,000); AID 588501, 2011; note: plate controls were buffer without enzyme for full effect and enzyme alone for no effect
# Target sequence (P15917 whole entry, looked up): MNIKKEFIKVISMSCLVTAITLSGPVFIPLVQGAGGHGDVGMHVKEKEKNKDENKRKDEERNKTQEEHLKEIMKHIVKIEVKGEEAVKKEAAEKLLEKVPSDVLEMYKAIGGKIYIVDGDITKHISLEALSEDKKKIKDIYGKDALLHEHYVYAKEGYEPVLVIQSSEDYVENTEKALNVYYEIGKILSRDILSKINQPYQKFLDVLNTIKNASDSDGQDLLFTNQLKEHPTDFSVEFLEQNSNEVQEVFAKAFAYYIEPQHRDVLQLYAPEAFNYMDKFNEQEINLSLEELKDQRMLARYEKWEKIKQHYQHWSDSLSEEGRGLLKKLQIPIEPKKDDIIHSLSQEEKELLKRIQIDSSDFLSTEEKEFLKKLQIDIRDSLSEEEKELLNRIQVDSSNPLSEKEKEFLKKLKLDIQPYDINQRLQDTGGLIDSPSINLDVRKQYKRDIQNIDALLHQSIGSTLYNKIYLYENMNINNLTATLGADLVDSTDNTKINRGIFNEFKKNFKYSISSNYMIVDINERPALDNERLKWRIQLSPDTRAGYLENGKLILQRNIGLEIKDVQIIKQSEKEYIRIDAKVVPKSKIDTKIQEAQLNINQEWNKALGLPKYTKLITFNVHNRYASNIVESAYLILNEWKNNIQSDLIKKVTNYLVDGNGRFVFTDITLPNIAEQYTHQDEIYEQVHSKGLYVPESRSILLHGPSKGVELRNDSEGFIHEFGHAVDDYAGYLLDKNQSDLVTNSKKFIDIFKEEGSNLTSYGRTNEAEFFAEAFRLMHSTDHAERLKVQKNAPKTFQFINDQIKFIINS
# BoNT F protease – BoNT/F light chain protease inhibitors, primary screen, biochemical, flow cytometry, MLPCN library | Botulinum neurotoxin type F light chain protease (Clostridium botulinum) | Multiplex microsphere protease cleavage assay | inhibition, % at 10 µM | actives 0.22% (n = 360,000); in the data active = inhibition above about 35%, passing the limit was not always enough; inconclusive = no clear call, values can overlap the other calls; note: plate controls were buffer without enzyme for full effect and enzyme alone for no effect
# SSB-PriA inh – inhibitors of Klebsiella pneumoniae PriA binding to SSB C-terminal tail, primary screen, biochemical, AlphaScreen | AlphaScreen SSBct-PriA binding, biotinylated peptide | inhibition, % at 33 µM | actives 0.6% (n = 430,000); in the data active = inhibition mostly above about 37%, no sharp cut-off; inactive = mostly below about 20%;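 note: plate controls were negative control peptide for no effect and reference peptide for full effect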
# MazF activator – activators of E. coli MazEF toxin-antitoxin RNase, primary screen, biochemical, fluorescence, uHTS; Endoribonuclease toxin MazF (Escherichia coli (strain K12)), P0AE70; FAM/BHQ RNA-DNA oligo cleavage fluorescence, 5 h; activation, % at 20 µM; actives 0.32% (n = 350,000); in the data active = activation above about 50%
# Autofluor counter – compound fluorescence in toxin protease inhibitor counterscreen. fluorescence intensity (concentration not given with the values). compound autofluorescence counterscreen, microsphere flow cytometry; stronger effect = higher value. actives 3.1% (n = 360,000); in the data active = fluorescence intensity above about 16000; inconclusive = no clear call, values can overlap the other calls
# BoNT A protease – BoNT/A light chain protease inhibitors, primary screen, biochemical, flow cytometry, MLPCN library. inhibition, % at 10 µM. actives 0.17% (n = 360,000). multiplex microsphere protease substrate cleavage; note: plate controls were buffer without enzyme for full effect and enzyme alone for no effect
# The depositor's hits bear a star; ? = inconclusive; . = not tested or not shown; + = active, no number. Cut-off read from the data, not from the text of the source, unless noted: active = inhibition above about 30%; inconclusive = no clear call, values can overlap the other calls; inactive = below that.
SMILES,Anthrax LF prot,BoNT F protease,SSB-PriA inh,MazF activator,Autofluor counter,BoNT A protease
Oc1ccc(F)c2cccnc12,0,1,81*,-24,4845,-1
CC(C)N1CCN(Cc2cccc3c2OCO3)CC1CCO (centres undefined),-1,-2,9,6,2607,0
Cc1c(CCO)c(=O)[nH]n1C(=O)c1ccc(F)cc1,-5,-2,-7,-4,23529*,0
O=C(NCCCNc1ccc(C(F)(F)F)cc1[N+](=O)[O-])c1ccc(F)cc1,0,-3,-15,62*,2513,-1
CN(C)c1ccc(N=Cc2nc(-c3ccccc3)oc2OC(=O)c2ccccc2)cc1,-1,-1,-2,354*,2521,2
CCc1ccc(CN(C(=O)c2cc3ccccc3oc2=O)C2CCS(=O)(=O)C2)cc1 (centres undefined),0,-3,-15,9,8689,2
CCCN1CCCc2cc(CCNC(=O)CCc3ccc(OC)cc3)ccc21,.,.,66*,.,.,.
Cc1cc2ccccc2c(=O)n1CC(=O)NCC(=O)N1CCN(c2ccccc2F)CC1,8,11,-8,9,6717,4
Fc1ccc(NC(=S)NN=Cc2ccc(F)c(F)c2)c(F)c1,.,.,-10,.,.,.
Cc1cc(Cl)c(S(=O)(=O)Nc2ccc3c(c2)OCO3)cc1OCC(N)=O,-4,2,-13,-3,3526,1
NC(=O)NC(=O)CC1S/C(=N/N=C2/NC(=O)CS2)NC1=O (centres undefined),-1,-8,.,7,4251,0
Cc1cccc(O[C@@H](C)C(=O)Nc2cc(-n3cncn3)ncn2)c1C,.,.,-6,.,.,.
O=C(Nc1ccc(S(=O)(=O)Nc2ncccn2)cc1)c1ccc(Br)s1,-2,-5,-15,-3,16878*,-2
Cn1c(=O)c2[nH]c(CNc3ccc(C(=O)O)cc3)nc2n(C)c1=O,4,4,72*,-19,3551,0
COc1cc(/C=N/N2CCN(Cc3ccc(Cl)cc3)CC2)cc(Br)c1O,-2,36*,.,2,4715,-4
COC(=O)CCCSc1nccn1-c1ccccc1,-1,0,13,5,4260,0
COc1ccccc1C(=O)Nc1sc2c(c1C#N)CCC2,4,1,3,80*,3203,2
COC(=O)C(Cc1cnc[nH]1)NC(=O)C1CCC(=O)N1 (centres undefined),-3,3,-27,13,22414*,?
COc1ccc2nc(SCC(=O)Nc3ccccc3C#N)[nH]c2c1,-3,6,-18,5,2371,0
c1ccc(-c2cn3c(n2)CCC3)cc1,-3,-6,-13,-2,2699,0
CC(C)C(=O)N1CCN(c2ccc(NC(=O)c3ccc4c(c3)OCCO4)cc2Cl)CC1,-5,1,-5,-3,16164*,?
O=C(NN=C1CCC(=NNC(=O)c2ccccn2)CC1)c1ccccn1,-3,-9,85*,24,2471,-1
O=C(Nc1ccccc1C(=O)NCCCn1ccnc1)c1ccccc1,-1,-2,4,0,20501*,-1
CCN(CC)c1ccc2nc3ccccc3[n+](CC)c2c1,1,-21,42*,6,3328,2
Cc1cc(C(=O)Nc2ccncc2)ccc1[N+](=O)[O-],6,-2,26,5,3865,0
SMILES,Anthrax LF prot,BoNT F protease,SSB-PriA inh,MazF activator,Autofluor counter,BoNT A protease
NNc1nc(Nc2ccccc2)nc(Nc2ccccc2)n1,-8,-3,49*,15,4807,-3
COc1ccc(C(=O)NNC2=Nc3cccc4cccc2c34)cc1,-2,-2,8,50*,4615,-1
CN(CC(=O)Nc1ccccc1Cl)CC(=O)c1c(N)n(Cc2ccccc2)c(=O)n(C)c1=O,.,.,-16,67*,.,.
O=C(NCc1ccc(Cl)cc1)c1cc(-c2ccco2)on1,-1,-11,-5,-9,11224,-1
Cc1ccc(C)c(C(=O)CSc2cccc3cccnc23)c1,.,.,108*,.,.,.
CC(=O)C(C)n1c(=O)c2c(nc3n(CC4CCCO4)c(C)cn23)n(C)c1=O (centres undefined),.,.,-5,.,.,.
O=C(Nc1ccc(F)c(C(F)(F)F)c1)c1c[nH]c(=O)n(Cc2ccco2)c1=O,.,.,-6,.,.,.
COC(=O)C(CCSC)NC(=O)c1cn(-c2ccc(OC)cc2)c(=O)c2ccccc12 (centres undefined),-8,36*,2,6,4029,-1
Cc1ccc(CSCCNC(=O)CSCc2ccc([N+](=O)[O-])cc2)cc1,-3,-3,-11,-9,20785*,0
Cc1ccc(C)c(Cn2cnc3c(cnn3C3CCS(=O)(=O)C3)c2=O)c1 (centres undefined),.,.,-8,.,.,.
CCOC(=O)c1c(NC(=O)CSc2nnc(Cc3ccccc3)o2)sc(C(C)=O)c1C,-3,-11,-3,0,18103*,?
CCc1nnc2sc(-c3ccc(NC(=O)c4ccc5c(c4)OCCO5)cc3)nn12,0,-2,-19,-6,2876,1
CCN(CC)C(=O)CSc1nc2c(sc(=S)n2Cc2ccco2)c(=O)n1-c1ccccc1,-2,-2,-3,-5,20976*,0
Fc1ccc(NC(=S)N/N=C/c2cccc(Br)c2)c(F)c1,0,-4,.,0,20663*,?
CCOC(=O)CSc1nc2cc(OC)ccc2cc1C#N,1,-8,-10,120*,3381,2
COc1ccc(NC(=O)c2ccccc2Oc2ccccc2)c(OC)c1,-5,-3,-21,5,2964,1
S=C(Nc1ccc(Cl)cc1)N1CCN(C2CCCCC2)CC1,0,0,-9,-4,21880*,1
O=C(NCc1ccccc1)C(Cc1ccccc1)N1C(=O)C2C3CCC(C3)C2C1=O (centres undefined),-16,10,4,3,16697*,9
CNC(=O)COc1ccc(S(=O)(=O)Nc2ccc(C)cc2)cc1,-2,3,-12,5,4120,-1
COc1cccc2cc(C(=O)NCc3sc(-c4cccs4)nc3C)oc12,.,.,-7,.,.,.
CN1C=CC=C/C1=C(/C#N)c1nc(-c2ccccc2)cs1,.,.,99*,.,.,.
Cc1ccccc1C(=O)c1cn[nH]c1-c1ccccc1O,-1,-7,10,4,3881,-2
Cn1c(CN2CCOCC2)nc2ccccc21,.,.,7,.,.,.
COc1ccc(S(=O)(=O)N2CCCC2C(=O)Nc2nnc(-c3ccno3)o2)cc1 (centres undefined),.,.,-1,.,.,.
ONC(=Nc1ccc(Cl)cc1)c1ccccc1,-2,1,-17,3,22689*,1
SMILES,Anthrax LF prot,BoNT F protease,SSB-PriA inh,MazF activator,Autofluor counter,BoNT A protease
COc1ccc(NC(=O)CN(Cc2ccccc2)S(C)(=O)=O)cc1,0,0,-9,6,23289*,2
CC(C)(C)c1cc(NCCCN2CCOCC2)n2ncc(-c3ccc(Cl)cc3)c2n1,.,.,-7,.,.,.
Cc1c(Cl)cccc1NC(=O)CSc1nnc2ccc(-c3ccco3)nn12,.,.,6,.,.,.
Cc1c(Cc2ccccc2)sc(NC(=O)c2ccco2)c1C(N)=O,0,-5,2,0,5792,0
CCN1C(=O)Cc2cc(NS(=O)(=O)c3cc(OC)ccc3OC)ccc21,.,.,16,.,.,.
O=C(Nc1nc(-c2ccccn2)cs1)C1CCCC1,0,-2,14,4,4164,0
